# This is a sample that favours compounds with a hit; in the whole collection about 11% have one here.
# BAZ2B inh = inhibitors of human BAZ2B bromodomain; 4.4% of 360,000 active; Potency, µM (highest dose often 114 µM), for inactives: at the highest dose activity change, negative = inhibition, usual class: inhibitors; AlphaScreen BAZ2B-H3K14Ac peptide displacement; Q9UIF8; further: potency means the concentration at half of the fitted maximal effect; on the % scale 0 is the no-effect control and ±100 the full control effect; nearly all actives have a fitted effect of over 60% in size
#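 Compounds, titrated to a top concentration of 110 uM, were incubated 30 min at room temperature with preformed BAZ2B/acetyl-K14 H3 peptide complex (50 nM each). Proximity signal was measured by AlphaScreen after 20 min with beads.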
# G9a block = blocks human histone lysine methyltransferase G9a; 8.8% of 350,000 active; G9a H3K9 monomethylation, AlphaScreen, 2 h; Q96KQ7; Potency, µM (titrated, usually from 102 µM), for inactives: at the top dose activity, negative = inhibition, actives largely listed as inhibitors; AID 504332; further: potency means the concentration at half of the fitted maximal effect; on the % scale 0 is the no-effect control and ±100 the full control effect; nearly all actives have a fitted effect of over 75% in size
#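 Using a bead-based AlphaScreen, monomethylated H3K9 product from 2 h room-temperature reactions (G9a 20 nM, peptide 500 nM, SAM 20 uM) was detected with 0.5 ug/mL rabbit anti-H3K9me1 antibody.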
# JMJD2A Tudor = inhibitors of human JMJD2A Tudor domain | O75164 | AlphaScreen JMJD2A-Tudor / H3K4me3 peptide binding | Potency, µM (titrated, usually from 114 µM), without a hit: at the top dose activity change, negative = inhibition, most hits filed as inhibitors | 4.4% of 390,000 active | AID 504339; further: potency means the concentration at half of the fitted maximal effect; on the % scale 0 is the no-effect control and ±100 the full control effect; nearly all actives have a fitted effect of over 50% in size
# PI5P4K alpha inh = blocks human PI5P4K alpha kinase activity; PI5P4Kalpha enzyme, ADP-Glo luminescence, 60 min; active compounds read low; max response, %; 1.2% of 330,000 active; AID 652105; active means max response of -50% or lower; inconclusive means between -30% and -50%; inactive means -30% or higher; further: value at the top dose of about 77 µM; on the % scale 0 is the no-effect control and ±100 the full control effect
#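 Compounds were pin-transferred onto PI5P4Kalpha and substrate in HEPES pH 7.4 buffer with EGTA, CHAPS and 5% DMSO. ATP (5 microM final) started the reaction, which ran 60 minutes at room temperature before ADP-Glo detection.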
# HP1b binding inh = inhibitors of HP1-beta chromodomain binding to methylated histone tails; P83916; AlphaScreen HP1-beta / biotin-H3K9me3 peptide binding; Potency, µM (series often up to 114 µM), without a hit: at the top dose activity change, negative = inhibition, actives largely listed as inhibitors; 0.56% of 390,000 active; further: potency means the concentration at half of the fitted maximal effect; nearly all actives have a fitted effect of over 70% in size
#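 HP1-beta protein (50 nM final) preincubated 30 min at room temperature with biotinylated H3(1-18)K9me3 peptide (50 nM) in PBS pH 7.4, 0.01% Tween-20, then compound added for 30 min. AlphaScreen streptavidin donor/nickel chelate acceptor beads (10 ug/mL final), 30 min dark, luminescence read.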
# L3MBTL1 inh = inhibitors of human L3MBTL1; Potency, µM (series often up to 57.1 µM), without a hit: at the highest dose activity, negative = inhibition, most hits filed as inhibitors; 0.66% of 230,000 active; AlphaScreen L3MBTL1–H3K9me1 peptide binding; further: potency means the concentration at half of the fitted maximal effect; on the % scale 0 is the no-effect control and ±100 the full control effect; nearly all actives have a fitted effect of over 60% in size
#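 L3MBTL1 50 nM + b-AHA-H3(1-15)K9me1 75 nM, 30 min RT; compound added, 30 min RT; streptavidin donor/Ni-chelate acceptor beads 10 ug/mL each final, 30 min RT dark; AlphaScreen read.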
# Active calls of the source: *; u = inconclusive; x = no result shown; ! = not confirmed by another sample; [ ] = another dose, or the depositor's remark. Unless noted, the call rests on the fitted dose curve; in most records, active means well fitted inhibition curve with a large enough effect; inconclusive means small, poorly fitted or top-dose-only effect; inactive means no such curve, though single readings can be large or run the other way.
SMILES,BAZ2B inh,G9a block,JMJD2A Tudor,PI5P4K alpha inh,HP1b binding inh,L3MBTL1 inh
CCc1ccc(NC(=O)Cn2cc(S(=O)(=O)c3ccc(F)cc3)c(=O)c3cc(OC)ccc32)cc1,4%,-4%[59 µM],2%,x,53%,x
CCN(CC)C(=O)CSc1nnc(COc2ccc(OC)cc2)n1N,2%,5%[0.501 µM],-11%,-7,12%,3%
N#Cc1ccc(C(=O)Nc2nnc(-c3ccccn3)o2)cc1,8.9µM*,50µM*,u,-14,16%,-15%
Nc1n[nH]c(S(=O)(=O)CCCc2ccccc2)n1,-4%,50µM*,-14%[11.4 µM],1,67%,3%
Cc1cc2ccccc2n1-c1ccc(C(=O)N2CCCCC2)s1,10%,-1%[59 µM],0%,x,59%,x
Nc1cc(N)nc(SCC(=O)NCc2ccco2)n1,u,-11%,0%,-1,27%,x
Cc1ccc(NC(=O)CN2C(=O)N/C(=C/c3ccccc3OCc3cccc(C(=O)O)c3)C2=O)cc1,18µM*,45µM*,28µM*,-29,u,x
O=C1[C@@H]2CSC(c3ccc(Cl)cc3)N2C(=O)N1c1ccccc1 (stereo not given in full),-1%,23%[59 µM],26%,x,61%,x
CCN1CCN(S(=O)(=O)c2ccc(Cl)c(C(=O)N(CC)Cc3ccccc3)c2)CC1,-29%,14µM*,-21%,-2,11%,-1%
CCOc1cc(N2CCOCC2)c(OCC)cc1NC(=O)c1c(-c2ccccc2)noc1C,45µM*,-6%[2.33 µM],u,-3,-15%,-21%
Cc1cccc(CNc2ccnc(-c3ccccc3Cl)n2)c1,x,-8%[0.501 µM],x,x,x,x
CC1CCN(CCCCOc2cccc(Br)c2)CC1,u,8.9µM*,1.8µM*,-3,u,6%
Cc1cc(N2CCN(C)CC2)ccc1NC(=O)c1cccc(S(=O)(=O)N2CCc3ccccc3C2)c1,u,28µM*,-35%,-10,u,12%
Clc1cccc(CNc2nc(-c3cccnc3)nc3ccccc23)c1,u,45µM*,u,-10,-14%,x
CCc1cccc(NC(=O)C(Cc2ccccc2)n2cccc2)c1 (stereo not given),10%,13%[59 µM],3%,x,19%,x
S=C1SCN(Cc2ccco2)CN1Cc1ccco1,-37%,-32%,-24%,2,-6%,-21%
Cc1cccc(-n2cnc3cc(C(=O)NC4CCCCCC4)ccc32)c1,-14%,u,-35%,x,44%,x
N#Cc1cc2c([nH]c1=S)CCCCCC2,-4%,u,3.2µM*,x,u,-3%
C#CCOCCOCCOCCNc1nc(N2CCN(C(=O)Cn3cc(CC(C)O)nn3)CC2)nc(N2CCN(C(=O)[C@H](CCCCN)n3cc(CCCC)nn3)CC2)n1 (stereo not given in full),x,x,-10%,-3,28%,x
Cc1cc(NC(=O)Nc2nnc(N3CCCCC3)s2)ccc1Br,0%,u,-9%,x,56%,x
CCCCCCCC/C=C\CCCCCCCC(N)=O,x,28%[59 µM],x,x,x,x
CSc1ccc(C(=S)N2CCN(CCO)CC2)cc1,5%,10µM*,-8%,x,-16%,11%
COc1ccc(-c2nc(CCl)cs2)cc1,6%,25µM*,27%,-2,90%,7%
CC(C)C[C@@H](CN)NC(=O)c1nc[nH]c1C(=O)N[C@@H](C)C(=O)CNC[C@H](C)NC(=O)c1nc[nH]c1C(=O)N[C@@H](Cc1ccccc1)C(=O)O,x,x,79µM*,3,52%,x
CC(=O)N1CCc2cc(S(=O)(=O)Nc3cccc(C(F)(F)F)c3)ccc21,3%,6%,89µM*,2,9%,x
SMILES,BAZ2B inh,G9a block,JMJD2A Tudor,PI5P4K alpha inh,HP1b binding inh,L3MBTL1 inh
Cc1cccc(Nc2nc(N)nc(CCl)n2)c1,8%,u,-3%,2,42%,-24%
CCSc1nc2sc3c(c2c(=O)n1CC)CCC3,-35%,41%[59 µM],8%,5,81%,-8%
COc1ccc(OC)c(C2C(C(=O)c3cc4ccccc4o3)=C(O)C(=O)N2c2cc(C)on2)c1 (stereo not given),-4%,u,-31%,-26,-6%,-9%
CC(C)C[C@@H]1NC(=O)[C@H](C(C)C)NC(=O)c2cc([N+](=O)[O-])cc(I)c2OCC[C@@H](C(N)=O)NC1=O,-35%,45µM*,-25%,-3,38%,-7%
CCOC(=O)C1=C(O)/C(=C\c2cccs2)N=C1C,-1%,23%,-7%,-3,31%,16%
CC1CCN(C(=O)c2ccc3c(c2)N(Cc2ccccc2)C(=O)c2ccccc2S3(=O)=O)CC1,-37%,-3%[59 µM],-20%,x,36%,x
Cc1cc(/C=C2\SC(=O)N(C)C2=O)c(C)n1-c1ccc(S(N)(=O)=O)cc1,-3%,45µM*,-8%,-10,24%,x
O=C(Oc1cccc2cccnc12)c1ccco1,71µM*,26%[59 µM],-17%,5,28%,-9%
CCc1nn(CC(=O)Nc2c(C)cc(C)cc2C)c(=O)c2cc3sccc3n12,-2%,u,-3%,x,19%,x
O=C(Oc1ccc(Cl)c2cccnc12)c1ccco1,50µM*,u,-18%,2,42%,x
Cc1cc(C)c(C)c(S(=O)(=O)ON2C(=O)c3ccccc3C2=O)c1C,-39%,7.9µM*,89µM*,-13,-32%,7%
CC1Cc2cc(C(=O)O)ccc2O1 (stereo not given),x,6%[59 µM],4%,-8,23%,1%
CC(=O)N1CCN(c2ccccc2NC(=O)COc2cc(C)cc(C)c2)CC1,-3%,-5%[59 µM],50µM*,2,5%,x
O=S(=O)(NCCc1nnc2ccc(SCc3ccccc3Cl)nn12)c1ccccc1,u,-31%[59 µM],-24%,x,13%,x
Cc1ccc(Nc2nnc(SCC(=O)Nc3cccc(S(=O)(=O)NC4=NCCCCC4)c3)s2)c(C)c1,-25%,40µM*,-26%,-12,5%,1%
Cc1nn(Cc2ccc(F)cc2)c2sc(C(=O)Nc3ccc(N4CCOCC4)cc3N3CCOCC3)cc12,40µM*,11µM*,u,7,u,-30%
S=c1[nH]nc(-c2ccco2)n1/N=C/C=C/c1ccco1,u,1.4µM*,3.5µM*,-69*,u,-1%
CC(C(Sc1ccccc1N)c1ccccc1)[N+](=O)[O-] (stereo not given),-36%,3.2µM*,20µM*,-30,u,x
NC(=O)NC(=O)COC(=O)c1ccc(OC(F)(F)F)cc1,-3%,8%,-5%,0,12%,-2%
O=C(CCCSc1nc2ccccc2[nH]1)NCc1ccccc1Cl,-2%,35µM*,-17%,9,u,3%
CCc1ccc(C(=O)NNC(=O)c2cccc(S(=O)(=O)N3CCN(C)CC3)c2)cc1,12%,56µM*,-19%,6,6%,0%
Cn1c(CN2CCCC2)nc2cc(NC(=O)Nc3ccccc3)ccc21,-9%,-19%[12.7 µM],-20%,x,5%,x
CCCN1C(=O)/C(=c2\sc3nc(=O)c(Cc4ccc(C)cc4)nn3c2=O)c2ccccc21,u,x,u,-27,u,-3%
COc1ccc(-c2nc(CNS(=O)(=O)c3cccc(F)c3)cs2)cc1,13%,4%[59 µM],-13%,x,31%,x
COc1cc2c(cc1OC)CN(C(=O)c1ccc(N3CCCC3)c([N+](=O)[O-])c1)CC2,45µM*,16%[2.33 µM],50µM*,-4,u,-3%

# Screening data from PubChem.
